Active and inactive are the calls of the source.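 The calls were made as follows, unless noted: active = inhibition at or above 50% at 10 µM; inactive = inhibition below 50%.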
Key:
[1] = inhibitors of TNFa-induced NFkB p65 translocation, primary screen, imaging, HUVEC, MLSMR starter and 10KST1 sets (AID 438;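 active = inhibition above 20% together with a positive visual image hit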;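 also: compound added about 3h40 before a 20 min TNFalpha stimulation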;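 as to inhibition: signal is the nuclear over cytoplasmic p65 intensity ratio per well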); details: HUVEC TNFa-induced p65 nuclear translocation; cell count: measured here: nuclei count (cytotoxicity indicator), at 2.08 µM; inhibition: at 2 µM, stronger effect = higher value, 0% TNFa-plus-vehicle, 100% no-TNFa wells
[2] = inhibitors of mutant huntingtin aggregation, primary screen, imaging, exon1htt(103Q)mCFP cells, high-content imaging (AID 483;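 active = visual image review flags a hit and inhibition of aggregation exceeds 20%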;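 also: compound exposure lasted 3 days before fixation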;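 as to nuclei count: percent of the per-plate median nuclei count of sample wells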); details: exon1htt(103Q)mCFP cell line, aggregate imaging, at 2 µM; inhibition of aggregation: stronger effect = higher value; nuclei count: measured here: cell count, toxicity
[3] = inhibitors of E-selectin induction by TNFa, primary screen, imaging, HUVEC, immunofluorescence, MLSMR starter and 10KST1 sets (AID 487;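 active = visually confirmed hit in the image check and inhibition above 20%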;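 as to inhibition: signal is fraction of cell area covered by stained E-selectin grains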;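 as to nuclei count: 100% = median nuclei count of all wells on the same plate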); details: HUVEC TNFalpha-induced E-selectin immunofluorescence imaging, at 2 µM; inhibition: stronger effect = higher value; nuclei count: measured here: cell number, toxicity
[4] = target: Voltage-gated potassium channel subunit beta-2 (Rattus norvegicus) (UniProt P62483); test: KvBeta enzyme negative modulators, primary screen, biochemical, NADPH fluorescence (AID 622;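 active = fluorescence slope higher than the sample average by over 3 SD, cut at about -0.22 in these data, passing the limit was not always enough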;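 also: slope of raw intensity against log time taken from 70 to 1610 s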); details: recombinant KvBeta, 4-cyanobenzaldehyde reduction, at 10 µM, stronger effect = higher value
Voltage-gated potassium channel subunit beta-2 (Rattus norvegicus), sequence (P62483 whole entry, looked up): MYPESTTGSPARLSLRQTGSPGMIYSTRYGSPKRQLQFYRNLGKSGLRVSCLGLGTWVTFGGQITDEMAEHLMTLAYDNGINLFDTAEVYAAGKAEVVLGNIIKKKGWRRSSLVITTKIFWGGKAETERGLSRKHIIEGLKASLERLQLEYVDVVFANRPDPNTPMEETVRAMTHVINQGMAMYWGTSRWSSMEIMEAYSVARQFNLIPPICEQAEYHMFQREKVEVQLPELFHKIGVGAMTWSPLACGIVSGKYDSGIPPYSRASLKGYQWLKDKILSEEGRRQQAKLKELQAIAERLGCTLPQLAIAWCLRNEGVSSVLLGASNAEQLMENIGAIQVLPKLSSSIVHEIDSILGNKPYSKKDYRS

[5] = target: Voltage-gated potassium channel subunit beta-2 (Rattus norvegicus) (UniProt P62483); test: KvBeta positive modulators, primary screen, biochemical, NADPH fluorescence (AID 623;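 active = NADPH fluorescence slope more negative than the mean of all samples by about 3 SD, 99.7% confidence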;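 also: fluorescence intensity change per second fitted from 20 to 320 s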); details: Recombinant KvBeta, NADPH fluorescence decrease slope, 10 min; at 10 µM; stronger effect = lower value
[6] = target: Alpha-2C adrenergic receptor (Homo sapiens) (UniProt P18825); test: modulators of alpha2C/GIRK thallium flux, primary screen, cell-based, HEK293 alpha2C/GIRK1/2 (AID 624;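 active = fluorescence slope after compound addition differing from the mean of all screened samples at 99.7% confidence, in either direction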;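 also: slope of fluorescence ratio to pre-addition baseline per second over 15 to 24 s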); details: thallium flux BTC fluorescence, at 10 µM, actives lie on both sides
Alpha-2C adrenergic receptor (Homo sapiens), sequence (P18825 whole entry, looked up): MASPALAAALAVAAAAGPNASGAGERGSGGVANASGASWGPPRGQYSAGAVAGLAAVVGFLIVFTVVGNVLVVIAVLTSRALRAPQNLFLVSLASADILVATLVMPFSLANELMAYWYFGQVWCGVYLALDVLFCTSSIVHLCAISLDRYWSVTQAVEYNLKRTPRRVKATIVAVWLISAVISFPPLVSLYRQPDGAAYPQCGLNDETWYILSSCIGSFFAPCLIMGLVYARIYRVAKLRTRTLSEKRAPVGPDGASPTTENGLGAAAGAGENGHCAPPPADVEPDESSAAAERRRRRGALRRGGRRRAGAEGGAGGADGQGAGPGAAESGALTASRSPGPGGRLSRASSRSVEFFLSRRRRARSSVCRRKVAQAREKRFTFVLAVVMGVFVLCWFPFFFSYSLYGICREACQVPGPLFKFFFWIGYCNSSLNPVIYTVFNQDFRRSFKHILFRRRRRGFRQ

[7] = inhibitors of Sendai virus-induced IRF3 signaling, primary screen, TLR/RLR signaling modifier project, cell-based, Sendai virus stimulus, luciferase, 10K MLSCN set (AID 602276); details: HEK293 RL24 IRF3 luciferase reporter, at 10 µM, stronger effect = higher value;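 also: firefly luciferase from ISG56 promoter only with Renilla not read in this screen; 0% = Sendai virus plus DMSO and 100% = medium plus DMSO without virus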
[8] = inhibitors of poly I:C-induced TLR3 signaling, primary screen, cell-based, poly I:C stimulus, luciferase, 10K MLSCN set (AID 602277;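 active = inhibition of the reporter signal at or above 50%; inactive = inhibition below 50%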); details: HEK293-TLR3 RL24 IRF3 luciferase reporter, at 10 µM, stronger effect = higher value

SMILES	cell count [1]	inhibition [1]	inhibition of aggregation [2]	nuclei count [2]	inhibition [3]	nuclei count [3]	fluorescence slope [4]	NADPH fluorescence slope [5]	slope [6]	inhibition [7]	inhibition [8]
COCCN(C(=O)CNC(=O)c1ccco1)C(C(=O)NC1CCCCC1)c1cccc(OC)c1 (centres undefined)	650	-9.5% (inactive)	15.9% (inactive)	104%	37% (inactive)	101%	-0.444 (inactive)	-2e-05 (inactive)	0.00264 (inactive)	5.23% (inactive)	36.9% (inactive)
COc1cccc(-c2csc3nc[nH]c(=O)c23)c1	517	4.9% (inactive)	-18.2% (inactive)	98.7%	-72.4% (inactive)	97.9%	-0.426 (inactive)	-3.4e-05 (inactive)	0.0038 (inactive)	8.62% (inactive)	2.24% (inactive)
CC(=O)NCc1cccc(CNC(C)=O)n1	652	9.2% (inactive)	-29% (inactive)	109%	-92.7% (inactive)	101%	-0.432 (inactive)	-2.5e-05 (inactive)	0.00626 (inactive)	12% (inactive)	14.4% (inactive)
O=C(NCc1ccc2c(c1)OCO2)C1CCCN(S(=O)(=O)c2cccc3cccnc23)C1 (centres undefined)	741	-8% (inactive)	20.4% (inactive)	125%	-40.6% (inactive)	104%	-0.527 (inactive)	-6.1e-05 (inactive)	0.00698 (inactive)	15.2% (inactive)	40.4% (inactive)
O=C(c1ccc(=O)[nH]c1)N(Cc1ccco1)C1(C(=O)NC2CCCC2)CCCCC1	296	-7.1% (inactive)	42.7% (active)	85.1%	-73.8% (inactive)	104%	-0.529 (inactive)	-8.3e-05 (inactive)	0.00538 (inactive)	-75.5% (inactive)	96.9% (active)
CCOc1ccc2nc(N3CCC(C(=O)N4CCN(C5CCCCC5)CC4)CC3)sc2c1	594	-0.8% (inactive)	-15.4% (inactive)	103%	-54% (inactive)	107%	-0.553 (inactive)	6.2e-06 (inactive)	0.00601 (inactive)	-54.1% (inactive)	-73.6% (inactive)
Cc1ccccc1C(=O)NC1CCN(Cc2nnnn2Cc2ccccc2)CC1	551	-30.6% (inactive)	-10.9% (inactive)	110%	-36.5% (inactive)	111%	-0.585 (inactive)	-4.3e-05 (inactive)	0.00483 (inactive)	7.81% (inactive)	19.8% (inactive)
CC1(C(=O)NC2CCCCC2)CCC(=O)N1Cc1cccs1 (centres undefined)	803	-0.6% (inactive)	1.4% (inactive)	104%	-78.3% (inactive)	130%	-0.594 (inactive)	-2.7e-05 (inactive)	0.00547 (inactive)	-11.7% (inactive)	12.6% (inactive)
Cc1ccc(C2CC(c3ccc(C)cc3)n3nc(N)nc3N2)cc1 (centres undefined)	871	2.8% (inactive)	15.1% (inactive)	95.1%	-71.7% (inactive)	116%	-0.613 (inactive)	-1.7e-05 (inactive)	0.00808 (inactive)	-11.6% (inactive)	0.814% (inactive)
COc1ccc(-c2nc(SC)n(S(=O)(=O)c3ccccc3)n2)cc1	683	-1.9% (inactive)	7.6% (inactive)	99.4%	-122% (inactive)	109%	-0.476 (inactive)	9.5e-05 (inactive)	0.00851 (inactive)	-26% (inactive)	-119% (inactive)
COC(=O)Cn1ncc2c(C)n(Cc3ccccc3)c(C)c2c1=O	732	-5.2% (inactive)	15.7% (inactive)	88.1%	-72.2% (inactive)	122%	-0.563 (inactive)	-2.4e-05 (inactive)	0.00743 (inactive)	-29.4% (inactive)	-89.1% (inactive)
CCOc1ccc(NC(=O)CCN2CCN(c3ccccc3)CC2)cc1	696	-6.4% (inactive)	8.3% (inactive)	101%	-44.6% (inactive)	105%	-0.261 (inactive)	-1.2e-05 (inactive)	0.00485 (inactive)	20.2% (inactive)	16.6% (inactive)
CC1CCN(S(=O)(=O)c2ccc3[nH]c(=O)cc(C(=O)O)c3c2)CC1	323	-20.8% (inactive)	8.5% (inactive)	129%	-20% (inactive)	104%	-0.463 (inactive)	-0.000161 (inactive)	0.00662 (inactive)	-2.34% (inactive)	13% (inactive)
COc1ccc(-n2c(=O)cc(N3CCN(Cc4ccccc4)CC3)[nH]c2=O)cc1	672	-2.4% (inactive)	-0.4% (inactive)	119%	26.6% (inactive)	108%	-0.621 (inactive)	1.9e-05 (inactive)	0.00623 (inactive)	12.1% (inactive)	18.9% (inactive)
